The values below come from PubChem BioAssay AID2803 (The Scripps Research Institute Molecular Screening Center, 2010).

The whole screen tested about 2,000 compounds, of which about 1,300 (65%) were called active. So high a share suggests a set chosen from earlier hits. The list is a sample of the results. Values without a mark were called inactive. No stated cut-off is given here; in the data, active means inhibition above about 43%; inactive means the rest.

Prolyl endopeptidase-like (Homo sapiens), sequence (Q4J6C6 whole entry, looked up): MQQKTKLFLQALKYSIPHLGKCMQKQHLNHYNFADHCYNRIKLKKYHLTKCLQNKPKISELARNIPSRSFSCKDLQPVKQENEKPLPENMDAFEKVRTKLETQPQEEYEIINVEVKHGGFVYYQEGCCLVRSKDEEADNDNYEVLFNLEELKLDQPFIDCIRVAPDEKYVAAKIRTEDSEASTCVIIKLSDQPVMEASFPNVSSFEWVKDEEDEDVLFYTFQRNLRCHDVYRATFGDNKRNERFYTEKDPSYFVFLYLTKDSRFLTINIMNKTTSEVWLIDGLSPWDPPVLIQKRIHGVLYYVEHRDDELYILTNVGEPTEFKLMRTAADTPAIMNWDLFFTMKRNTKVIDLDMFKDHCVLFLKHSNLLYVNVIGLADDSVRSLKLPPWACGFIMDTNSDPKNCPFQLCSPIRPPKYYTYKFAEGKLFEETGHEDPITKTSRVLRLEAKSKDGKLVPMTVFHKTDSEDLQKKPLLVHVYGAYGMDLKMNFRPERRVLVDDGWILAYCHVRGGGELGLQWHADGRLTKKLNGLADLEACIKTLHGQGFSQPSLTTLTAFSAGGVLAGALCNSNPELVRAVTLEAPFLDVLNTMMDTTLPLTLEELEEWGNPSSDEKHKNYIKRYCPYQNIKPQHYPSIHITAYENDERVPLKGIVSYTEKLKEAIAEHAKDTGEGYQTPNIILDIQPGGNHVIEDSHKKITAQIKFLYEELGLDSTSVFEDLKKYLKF

This assay has as its target Prolyl endopeptidase-like (Homo sapiens) (UniProt Q4J6C6). The experiment in a line: human PREPL enzyme inhibitors, confirmation, biochemical, fluorescence polarization (AID 2803).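 Further: 0% = protein with DMSO and 100% = wells lacking protein.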 The following applies: recombinant PREPL, fluorescence polarization activity probe; at 5.96 µM; hits give high values. A general note: Polarisation of emitted light reports the rotation of a fluorescent probe.
For `CCOc1cccc(=NC2CCCCC2)c2c(C)[nH]c(C)c12`, the inhibition was 54.4% (active).

For the molecule `COc1ccc2[nH]c3c(c2c1)CCN[C@H]3C`, the inhibition was 23.7%. `O=C(NCC(c1cccnc1)N1CCN(c2ccccc2)CC1)Oc1ccccc1` (stereo not drawn): the inhibition is 39.3%.

Broadly, the inhibition is the change of the read-out against control, counted positive when it falls.
